Results on 39 compounds are retold here after ChEMBL document CHEMBL3988442, “University of Dundee, Small-Polar-MMV Screening Library” (2021).

The experiment addresses AMP-activated protein kinase, AMPK (Homo sapiens) (UniProt P54646+O43741+P54619+Q9UGJ0+Q9Y478+Q13131+Q9UGI9). Nature of the experiment: AMP-dependent Kinase enzyme assay. An in vitro enzyme assay that detects ADP turnover that is directly proportional to AMPK activity. This uses naive AMPK that is activated during the assay with MK-8722. On the set-up: scale not given: direction of the effect not stated beside the values. It is filed as functional. Conditions: 30 µM.
As for `CC(C)CCN(C(=O)Nc1cccc(C(=O)N(C)C)c1)C1CC1`, the Percent Effect is -4.54%. Take `COc1ccccc1NC(=O)CCNC(=O)c1ccoc1`: the Percent Effect was -6.87%. `Cc1csc(C(=O)N2CCC(S(C)(=O)=O)C2)c1` (centres undefined): the Percent Effect was -5.3%. With `COCCN(Cc1sccc1C)C(=O)COc1cccnc1` the figure was -3.19%. For `CCC(=O)NC(CC)c1ccccc1C` (centres undefined) the value was 7.08%; for `CCc1nnc(CN2CC(n3cccn3)C2)o1`, -3.56%. For `CCc1oc(C(=O)NC(C)c2ncn[nH]2)cc1CN1CCCC1` (centres undefined) the value was -1.83%.

Regarding `CCCn1cc(-c2cc(C(=O)N(C)C)c3cccc(C)c3n2)cn1`, the Percent Effect was 7.04%.

In the case of `CC(C)(O)CCc1cccc(C(=O)NCc2nccs2)c1`, the Percent Effect was found to be 0.5%. With `Cc1nc(O)cc(CN2C[C@H](NC(=O)C3CCC3)[C@@H](C3CC3)C2)n1` the figure was -2.67%; with `O=C1CN(C(=O)CC2c3ccccc3CCc3ccccc32)CCN1`, 30.9%; with `NCC(CO)Cc1ccc(C(F)(F)F)cc1` (centres undefined), -3.66%.

Take `Oc1cc(C2CCCCN2Cc2cccs2)nc(-c2ccncc2)n1` (centres undefined): the Percent Effect turned out to be 1.11%. For `Cc1nc(CN2CCN(S(=O)(=O)N3CCOCC3)CC2)oc1C` the value was -4.75%. As for `CC(C)c1nc(C2CCCN2CCS(C)(=O)=O)no1` (centres undefined), the Percent Effect amounted to 6.84%. With `COCCC(=O)Nc1nc2c(OC)cc(F)cc2s1` the figure was -1.47%; with `Cc1cc(CC(C)NC(=O)c2n[nH]c3c2CCC3)n[nH]1` (centres undefined), 3.64%. Take `Cc1ccc(CNC(=O)NCc2ccco2)s1`: the Percent Effect was found to be 2.27%.

As to `COCCN(C)C[C@@H]1CN(c2cc(C)nc3ccccc23)C[C@@H]1CO`, the Percent Effect is -6.62%. For `CCC(CC)C(=O)N1CCC2(CC1)c1ccccc1[C@@H](OC)[C@@H]2O` the value was 14%. For `Cc1cc(C2CCCN(Cc3nnc(Cc4ccccc4)o3)C2)n[nH]1` (centres undefined) the value was 18%. Take `Cc1cc(N(C)C)nc(N2CCn3c(nnc3C3CC3)C2)n1`: the Percent Effect is -2.99%. With `O=C(Cc1c[nH]c(=O)[nH]c1=O)N1CCCCC1CCc1cccc(O)c1` (centres undefined) the figure was 1.27%; with `CCCc1nc(C)cc(N2Cc3cnn(CCO)c3C2)n1`, 5.18%; with `FC(F)(F)c1cccc(OC2CCN(Cc3ncc[nH]3)CC2)c1`, 7.66%.

As for `CCc1nn(C)c(Cl)c1CN1CCCC2(C1)CN(C)C(=O)O2` (centres undefined), the Percent Effect amounted to 5.15%. With `CC(C)c1ccc(S(=O)(=O)NC2CCN(CC(F)(F)F)C2)cc1` (centres undefined), the Percent Effect was 8.13%.

Take `COc1ccc(Cl)cc1C(=O)NCc1cnn(C)c1C`: the Percent Effect was determined as 7.53%. For `Cc1cc(-c2ccnn2C)nc(C2CCN(S(C)(=O)=O)CC2)n1` the value was 9.22%; for `Cc1ccc(O)c(C(=O)N2CCC3(CCCNC3)C2)c1` (centres undefined), 11.1%. For `Oc1c(F)cc(CNc2cccc(-c3nnc[nH]3)c2)cc1F` the value was 40.3%; for `CC(C)CN(Cc1ccccn1)Cc1ccccc1OCC(=O)O`, -7.24%.

As for `CCN(CC)C(CNC(=O)c1ccc(-n2cncn2)cc1)c1ccsc1` (centres undefined), the Percent Effect is -4.43%.

For the compound `CC(C)Cc1noc(CN(C)C2CCCC2)n1`, the Percent Effect stood at 10.7%. In the case of `CCc1oc(C(=O)N[C@@H]2c3ccccc3C[C@@H]2O)cc1CN1CCCC1`, the Percent Effect came to 4.06%. On to `CNC(=O)CCOC(=O)c1cccc(-n2cccn2)c1`, for which the Percent Effect is 7.17%. With `CCCc1nc(C(=O)NC(COC)c2ccnn2C)cs1` (centres undefined) the figure was -0.17%; with `CCN(C)S(=O)(=O)N1CCC(C(O)c2ccc(Cl)cc2)CC1` (centres undefined), 1.46%. Turning to `O=C(CCN1CCOCC1)Nc1cccc(CNCc2cccs2)c1`, the Percent Effect is -8.77%.
